This is a sample that favours compounds with a hit; in the whole collection about 13% have one here.
AID923 = qHTS Assay for Allosteric/Competitive Inhibitors of Caspase-1: Spectroscopic Profiling in AFC Spectral Region; Potency, µM (highest dose often 57.5 µM), inactives show at the top dose fluorescence increase, actives largely listed as activators; 75,000 tested, 1.1% active; compound fluorescence, AFC spectral region (405/520 nm); also: potency is read from the fitted curve at half-maximal effect; 0% is about no effect
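Titrations up to 57 uM read every 20 sec for 3 min (405/520 nm) with 50 nM caspase 1 and 5 uM Ac-WEHD-AFC, pH 7.5 HEPES buffer. Fluorescence-vs-time intercept gave baseline, scaled against on-plate AFC standard.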
HADH2 inhib = qHTS Assay for Inhibitors of HADH2 (Hydroxyacyl-Coenzyme A Dehydrogenase, Type II); Potency, µM (highest dose often 57.1 µM), for inactives: at the top dose activity change, negative = inhibition, hits mostly inhibitors; 73,000 tested, 3.4% active; recombinant HADH2, NADH fluorescence, beta-hydroxybutyryl-CoA; 3-hydroxyacyl-CoA dehydrogenase type-2 (Homo sapiens), Q99714; also: potency is read from the fitted curve at half-maximal effect; % is scaled to controls: 0 for no effect and ±100 for the full control effect; nearly all actives have a fitted effect of over 60% in size
Target sequence (Q99714 whole entry, looked up, one chain of several): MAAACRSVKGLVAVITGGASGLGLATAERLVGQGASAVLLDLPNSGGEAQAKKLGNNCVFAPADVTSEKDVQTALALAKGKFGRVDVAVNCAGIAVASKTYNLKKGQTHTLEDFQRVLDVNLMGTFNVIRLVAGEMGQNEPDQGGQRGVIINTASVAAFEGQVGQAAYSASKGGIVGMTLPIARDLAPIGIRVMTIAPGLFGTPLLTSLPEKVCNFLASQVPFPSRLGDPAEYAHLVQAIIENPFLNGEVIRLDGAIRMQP
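Buffer 100 mM Tris-HCl pH 9.0/0.01% Tween-20; HADH2 20 nM; NAD+ 1 mM; beta-hydroxybutyryl-CoA 90 uM (all final). 15 min cpd preincubation, RT.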
A350 autofl = qHTS Assay for Spectroscopic Profiling in A350 Spectral Region; Compound autofluorescence, 340/450 nm, Alexa 350 dye-equivalents; stronger effect = higher value; max dye-equivalent concentration, M; 59,000 tested, 11% active; in the data active = max dye-equivalent concentration above about 10 nM; inconclusive = mostly about 1.1 nM to 9.6 nM
4MU fluor = qHTS Assay for Spectroscopic Profiling in 4-MU Spectral Region | compound autofluorescence, 340/450 nm, 4-MU equivalents; stronger effect = higher value | max dye-equivalent concentration, M | 59,000 tested, 11% active | AID 589, 2007; in the data active = max dye-equivalent concentration above about 10 nM; inconclusive = mostly about 1.1 nM to 9.6 nM
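Compounds in 100 mM Tris, pH 8.0, incubated 15 min at room temperature, then fluorescence read at 340 nm excitation/450 nm emission. Signal converted to 4-MU dye-equivalent concentration using an on-plate six-point 4-MU standard curve.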
HSD17B inh = qHTS Assay for Inhibitors of HSD17B4, hydroxysteroid (17-beta) dehydrogenase 4. 3-hydroxyacyl-CoA dehydrogenase type-2 (Homo sapiens), Q99714. recombinant HSD17B10, NADH fluorescence kinetic. Potency, µM (titrated, usually from 57.1 µM), for inactives: at the highest dose activity change, negative = inhibition, actives largely listed as inhibitors. 75,000 tested, 7.6% active. AID 893, 2007;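 also: the protocol describes HADH2 (HSD17B10) and not the HSD17B4 of the title; potency is read from the fitted curve at half-maximal effect; % is scaled to controls: 0 for no effect and ±100 for the full control effect; nearly all actives have a fitted effect of over 70% in size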
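Enzyme plus compound, 15 min room temperature; substrate mix added (NAD+ 1 mM, beta-hydroxybutyryl-CoA 90 uM final); plates read kinetically for NADH fluorescence. HADH2 was His-tagged, E. coli-derived, 20 nM.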
GBA activity = Glucocerebrosidase; AID 360, 2006; Potency, µM; 48,000 tested, 1.1% active; purified enzyme, resorufin glucoside fluorescence (screen aimed at inhibitors), 20 min; Lysosomal acid glucosylceramidase (Homo sapiens), P04062; in the data active = potency below about 15 µM; inconclusive = mostly about 16 µM to 33 µM;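 also: potency is read from the fitted curve at half-maximal effect; the screen sought inhibitors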
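Wild-type enzyme at 0.2 nM final in 50mM citric acid/KH2PO4, 10mM sodium taurocholate, 0.01% tween-20, pH 5.9, with resorufin beta-D-glucopyranoside at 30 uM final. Compounds titrated, 20 min at RT, red fluorescence read; AC50 from titration.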
An asterisk follows results filed as active; i = inactive; ? = inconclusive; · = not tested or not shown; [ ] = another dose, or the depositor's remark. Unless noted, calls follow the shape of the dose curve; as a rule, active = well fitted curve in the direction sought with a large enough effect; inconclusive = small, poorly fitted or top-dose-only effect, or another doubt; inactive = no such curve, though single readings can be large; an effect the other way counts as inactive or inconclusive.

SMILES | AID923 | HADH2 inhib | A350 autofl | 4MU fluor | HSD17B inh | GBA activity
Cc1noc(NS(=O)(=O)c2cccc3c(N(C)C)cccc23)c1C | 9.5% | -9.7% | · | · | 39.8µM* | ·
O=C(c1ccncc1)N1CCC2(CC1)CN(c1cccc(-c3ccccc3)c1)C2 | -3.6% | -23.4% | i | i | 25.1µM* | ·
N#Cc1ccccc1NC(=O)CSc1nccn1CCc1ccccc1 | 0.5% | -5.2% | ? | ? | 4.6% | >76.9
O=C(NCc1n[nH]c(=S)n1-c1ccccc1)c1ccco1 | -0.2% | -18.2% | i | i | -2.7% | >76.9
CCCCCc1nc2c(=O)n(C)c3ccccc3c2o1 | 0.3% | -0.5% | i | i | -11.8% | >76.9
OCCSc1ncnc2c1oc1ccccc12 | 0.9% | -13.2% | i | i | 3.8% | i
Cc1ccc(S(=O)(=O)NCCSc2nnnn2C)cc1 | -0.8% | 10.0% | i | i | 3.4% | >76.9
O=C(c1ccc(=O)oc1)N1CCN(C(c2ccccc2)c2ccccc2)CC1 | · | · | 9.59e-08M* | 8.6e-08M* | · | ·
COc1ccc(C(c2nnnn2CC2CCCO2)N2CCN(c3ccc(F)cc3)CC2)cc1 (stereo not given) | -1.3% | 2.6% | i | i | -5.2% | >76.9
Cc1cc(=O)n2c(ccc3ccccc32)c1C#N | 1.0% | -5.1% | 1.48e-08M* | 1.64e-08M* | 17.5% | >76.9
CN(C)c1ccc(-c2cc(NCc3ccccc3)ncn2)cc1 | 0.3% | ? | 7.85e-08M* | 7.48e-08M* | 31.6µM* | ·
Cc1ccc(CCP(=O)(O)CN2CCCCC2)cn1 | -0.5% | -1.7% | · | · | 5.9% | ·
O=C(NCc1ccc2c(c1)OCO2)c1ccccn1 | 1.4% | 18.7% | i | i | 1.3% | >76.9
COc1cc(C(c2nnnn2C2CCCC2)N2CCc3ccccc3C2)ccc1O (stereo not given) | 0.9% | -11.3% | i | i | -9.7% | i
CC(=O)N1CCC2(CC1)CN(c1cccc(-c3ccccc3)c1)C2 | 2.3% | -6.8% | i | i | 31.6µM* | ·
CCOc1ccccc1Nc1nnc(SCC(=O)N2CCCC2)s1 | -0.5% | 0.7% | 1.86e-08M* | 1.46e-08M* | 2.8% | >76.9
COc1cc(O)c(C)c(O)c1 | -2.6% | · | · | · | 2.5% | ·
COc1cc(NC(=O)C(C)Oc2ccccc2)c(C(=O)O)cc1OC (stereo not given) | 0.9% | -3.1% | i | i | 2.9% | >76.9
O=C(NCC12CC3CC(CC(C3)C1)C2)c1nn2c(c1Cl)NC(c1ccco1)CC2C(F)(F)F (stereo not given) | 1.8% | 9.7% | i | i | 6.2% | 14.2*
CCN1CCN(c2c(Cl)cccc2NC(=O)c2ccco2)CC1 | 0.3% | ? | i | i | -2.9% | >76.9
CN(C)S(=O)(=O)c1ccc(NS(=O)(=O)/C=C/c2ccccc2)cc1 | -0.3% | 0.7% | i | i | -1.6% | ?
COc1ccc(Cn2nnnc2C(c2ccncc2)N2CCOCC2)cc1 (stereo not given) | 1.2% | 4.2% | i | i | -6.3% | >76.9
CN1CCN(CC(C)(C)NS(=O)(=O)c2ccc(Cl)cc2)CC1 | 1.3% | 27.9% | ? | i | 4.9% | 14.2*
Cc1cc(C)c2[nH]c(=O)c(C(c3nnnn3C3CCCC3)N3CCOCC3)cc2c1 (stereo not given) | 2.7% | -6.7% | 4.32e-08M* | 5.04e-08M* | -6.2% | >76.9
CCCCOc1cccc(C(=O)N(Cc2ccco2)C2CCS(=O)(=O)C2)c1 (stereo not given) | 3.1% | 2.3% | i | i | -9.9% | ?
CN1CCN(c2ccc(C(=O)c3ccc(F)cc3)cc2)CC1 | -1.7% | -11.5%[11.4 µM] | · | · | -17.1% | ·
